Rpn11 inh: blocks the human proteasome subunit Rpn11. O00487. human 26S proteasome, Ub4-pepOG fluorescence polarization; 20S core pre-blocked with epoxomicin. calls only at 20 µM. hit rate 0.59% among 360,000. AID 588493;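 active = inhibition at 20 µM, scaled to each plate's controls, above about 33%, limit read from the data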
PKA-R2B act: activators of human PKA-R2B complex. hit rate 0.079% among 340,000. PKA-R2B holoenzyme dissociation, Cy5-IP20 fluorescence polarization; R2B truncated from residue 108, S112A mutant; 0% DMSO only, 100% 113 µM cGMP. activation, % at 11.4 µM;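 active = activation above a cutoff set at the mean over all compounds plus 3 SD, cut at about 18% in these data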;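 also: higher means more holoenzyme dissociation and a rise in polarization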
PKA-R1A activ: activators of PKA-R1A complex; P00514+P68181; PKA-R1A dissociation, Cy5-IP20 fluorescence polarization; scaled: DMSO 0%, 113 µM cGMP 100%; activation, % at 11.4 µM; hit rate 0.083% among 340,000; AID 504707;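 active = percent activation above the mean of all tested compounds plus 3 SD, cut at about 19% in these data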;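 also: higher means more PKAc released from R1A so a rise in polarization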
Neddyl block: inhibitors of human cullin neddylation. hit rate 0.58% among 360,000. inhibition, % at 25 µM. TR-FRET cullin neddylation, biochemical. P61081+Q13564; in the data active = inhibition above about 36%
Rpn11 inh conf: confirmation of human proteasome Rpn11 inhibitors; shares compounds with Rpn11 inh; purified human 26S proteasome, Ub4-pepOG fluorescence polarization; proteasome pretreated with epoxomicin; inhibition, % at 20 µM; hit rate 29% among 1,900; AID 602318
MMP-2 counter: blocks human MMP-2, flagging nonselective RPN11 hits; shares compounds with Rpn11 inh; recombinant MMP-2, FRET peptide cleavage fluorescence; inhibition, % at 20 µM; hit rate 4% among 1,900;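 also: human MMP-2 activated beforehand with APMA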
Thrombin inh: thrombin (bovine) inhibition counter-screen; AID 602333; shares compounds with Rpn11 inh; hit rate 13% among 1,900; inhibition, % at 20 µM; bovine thrombin cleavage of Ub4-pepOG, fluorescence polarization;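 active = mean inhibition at least 40% at 20 µM, or signal 3 deviations below plate average, so some actives read negative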;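 also: plate controls were thrombin with DMSO for no effect and buffer wells lacking thrombin for full effect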
Target sequence (P00735 whole entry, looked up): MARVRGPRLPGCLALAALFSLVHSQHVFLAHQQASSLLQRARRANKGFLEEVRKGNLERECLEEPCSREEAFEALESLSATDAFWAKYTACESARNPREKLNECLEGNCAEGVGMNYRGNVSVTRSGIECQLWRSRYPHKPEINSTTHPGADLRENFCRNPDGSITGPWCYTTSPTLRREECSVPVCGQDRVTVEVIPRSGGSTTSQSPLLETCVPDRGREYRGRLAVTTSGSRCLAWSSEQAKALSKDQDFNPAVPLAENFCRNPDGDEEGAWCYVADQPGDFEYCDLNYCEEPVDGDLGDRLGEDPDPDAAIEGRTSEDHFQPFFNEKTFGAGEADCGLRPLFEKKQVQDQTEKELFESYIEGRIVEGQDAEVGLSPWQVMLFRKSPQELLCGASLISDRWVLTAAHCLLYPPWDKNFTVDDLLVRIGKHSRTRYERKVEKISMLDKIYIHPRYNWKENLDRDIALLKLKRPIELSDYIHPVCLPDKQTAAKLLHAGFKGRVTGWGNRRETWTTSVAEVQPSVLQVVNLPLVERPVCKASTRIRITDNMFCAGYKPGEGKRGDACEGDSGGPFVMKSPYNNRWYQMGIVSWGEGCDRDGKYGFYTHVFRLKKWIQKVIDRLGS
* marks the source's active call; other numbers are inactive results; i = inactive; nt = no result given; + = active, no number. A selection: hits, their analogues and other compounds. The true share with any hit is near 1.3%. Rule as the data show it, unless noted: active = inhibition above about 40%; inactive = the rest.

SMILES	Rpn11 inh	PKA-R2B act	PKA-R1A activ	Neddyl block	Rpn11 inh conf	MMP-2 counter	Thrombin inh
CC(C)NC(=O)C(C)Oc1ccc(S(=O)(=O)NCc2ccc3c(c2)OCO3)cc1 (stereo not drawn)	i	2	-4	6	nt	nt	nt
Cc1cccc(-c2cc(N3CCCN(C)CC3)n3nccc3n2)c1	i	nt	nt	nt	nt	nt	nt
COc1ccc(CCNC(=O)[C@H](C)N2C(=O)N3CCc4c([nH]c5ccccc45)[C@@]3(C)C2=O)cc1	i	-8	-4	-2	nt	nt	nt
Cc1ccc(CNC(=O)c2ccc(N3CCC4(CC3)CC(c3cccc(Br)c3)=NO4)c(NC(=O)c3ccc(Br)cc3)c2)cc1	i	-1	-11	-107	nt	nt	nt
O=C1Nc2ccccc2OCc2c1cccc2[N+](=O)[O-]	+	-4	3	-28	-11	4	-24
CC(=O)c1ccc(-c2cnc3c(NC=O)cc(-c4ccc(N5CCN(C)CC5)cc4)cn23)cc1	i	nt	nt	-6	nt	nt	nt
Cc1c(NC(=O)c2cccc(-c3cc4ccccc4oc3=O)c2)cccc1-c1nc2ncccc2o1	+	-2	-5	-112	110*	-27	0
CN(C)c1cccc(NC(=O)c2cccc3c(-c4ccc(F)c(F)c4)coc23)c1	i	nt	nt	37	nt	nt	nt
C#CCn1c(=NC(=O)c2cc(-c3cccs3)nc3ccccc23)sc2cc(S(N)(=O)=O)ccc21	+	-6	-3	nt	23	-14	9
COc1ccc(CCNc2ccc(C(CC(N)=O)NC(=O)Cc3ccc(Br)cc3)cc2[N+](=O)[O-])cc1 (stereo not drawn)	+	-8	-20	-40	16	-21	-20
CS(=O)(=O)Nc1ccccc1C(=O)N1CCCC1	i	-2	2	-1	nt	nt	nt
COc1ccc(/C=C2\SC(=S)N(CCC(=O)Nc3ccc(O)cc3)C2=O)cc1	i	1	2	-3	nt	nt	nt
CSc1ccccc1NC(=S)N/N=C/c1cccn1Cc1cccc(C)c1	i	-7	13	4	nt	nt	nt
O=C(Nc1ccc2ccccc2c1)N1CCCN(CCOc2ccccc2)CC1	i	-8	-13	12	nt	nt	nt
Cc1ccc(-c2ccc(/C=C3\SC(N4CCOCC4)=NC3=O)o2)cc1	+	-10	-2	20	48*	4	34
Cc1ccc(S(=O)(=O)c2c(N)n(Cc3ccco3)c3nc4ccccc4nc23)cc1	i	-10	-10	nt	nt	nt	nt
CCN1CCc2c(sc(NC(=O)c3cc4ccccc4cc3OC)c2C(N)=O)C1	+	3	-11	nt	75*	-38	39
Cc1ccc(Oc2cc([N+](=O)[O-])cc3c2C(=O)Nc2ccccc2O3)cc1	+	-6	-6	-9	51*	-18	63*
O=C(CSc1nc2ccccc2s1)c1cc2ccccc2o1	+	-8	-4	-57	29	20	15
O=[N+]([O-])c1ccc(N/N=C/c2sc(N3CCOCC3)nc2-c2ccccc2)c(S(=O)(=O)Nc2ccccc2Cl)c1	+	-4	3	-38	55*	-2	46*
Cc1ccc(/C=C(\C#N)C(=O)Nc2c(C)cccc2C)s1	+	-8	-2	-16	96*	-8	80*
CCC1CCCCN1CCCCOc1cccc(Cl)c1 (stereo not drawn)	i	1	-1	-1	nt	nt	nt
COc1ccc(CC(=O)Nc2ccc(-c3nc4cc(C)ccc4o3)c(O)c2)cc1OC	+	5	0	nt	9	-23	7
O=C1NC(=Nc2ccccc2)S/C1=C\c1ccccc1	i	0	13	4	nt	nt	nt
CC1OC(OC2C(Oc3c(-c4ccc(O)cc4)oc4cc(O)cc(O)c4c3=O)OC(COC3O[C@@H](C)[C@H](O)[C@@H](O)C3O)C(O)C2O)C(O)C(O)C1O (stereo partly drawn)	i	-2	6	-17	nt	nt	nt
CCc1ccc(-n2c(O)c(C=NCCN(CC)CC)c(=O)[nH]c2=O)cc1	+	-4	-1	3	38	-38	20
Nc1nc(SCc2ccc(Cl)cc2Cl)nc2nc3c(cc12)CCCC3	+	-5	-3	17	46*	2	-25
COCCCn1c2nc3ccccc3nc2c2c(=O)n(-c3ccccc3OC)cnc21	i	0	-5	4	nt	nt	nt

Source: PubChem (several laboratories)
